# Screens (PubChem BioAssay)
# Only some compounds are listed: those with a hit (about 5.7% of all), similar ones and a draw of the others.
# A549 viability – A549 cytotoxicity, counter-screen for Nrf2 inhibitors. A549 ARE-Fluc cells, CellTiter-Fluor viability, 18-24 h. Potency, µM (highest dose often 46 µM), for inactives: top-dose activity change, negative = cytotoxicity, hits mostly inhibitors. 390,000 compounds, 0.16% hits. AID 504648; also: potency is read from the fitted curve at half-maximal effect
#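 Cytotoxicity counterscreen: CellTiter-Fluor fluorescence was measured in A549 ARE_Fluc cells after 18-24 h of compound exposure in a concentration series. The subsequent BugLite luminescent read reports ARE-luciferase activity.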
# KB-3-1 cytotox – KB-3-1 parental cell cytotoxicity | KB-3-1 viability, CellTiter-Glo ATP luminescence, 72 h | Potency, µM (top dose mostly 46.1 µM), usual class: cytotoxic | 400,000 compounds, 1.4% hits; also: potency is read from the fitted curve at half-maximal effect; nearly all actives have a fitted effect of over 60% in size
#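 Using CellTiter-Glo luminescence, growth of non-resistant KB-3-1 adenocarcinoma cells is assessed 72 h after pin-tool compound addition at 37 °C. Normalized responses across the concentration series yield fitted curves.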
# KB-V1 cytotox – kills drug-selected multidrug resistant KB-V1 cells. KB-V1 MDR cells viability, CellTiter-Glo, 72 h. Potency, µM (titrated, usually from 46.1 µM), most hits filed as cytotoxic. 400,000 compounds, 3.4% hits; also: potency is read from the fitted curve at half-maximal effect; nearly all actives have a fitted effect of over 60% in size
#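 qHTS viability screen in drug-selected KB-V1 MDR cells: 72 h compound treatment at 37 degrees C, ATP luminescence end point.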
# Giardia kill – kills Giardia lamblia; Giardia lamblia trophozoite viability; activity change, % at 7.66 µM, hits read low; 340,000 compounds, 0.15% hits; AID 540267; in the data active = activity change below about -80%; inconclusive = between about -30% and that limit;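 also: parasites exposed to compound for two days anaerobically before the ATP read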
#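 Trophozoite viability was measured as ATP-dependent luminescence, read 15-30 min after reagent addition. Before that, parasites at 100 cells/well were exposed to compounds for 48 h, anaerobically, at 37 deg C.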
# Nrf2 inh – inhibitors of Nrf2 signaling; A549 ARE-Fluc reporter, luciferase luminescence, 18-24 h; Potency, µM (doses to about 46 µM), inactives show top-dose activity change, negative = inhibition, usual class: inhibitors; 360,000 compounds, 2.1% hits; AID 504444; also: potency is read from the fitted curve at half-maximal effect; nearly all actives have a fitted effect of over 60% in size
#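 Quantitative HTS in A549 cells stably bearing an antioxidant response element-firefly luciferase construct. Inhibition of Nrf2-driven transcription was scored by luminescence after 18-24 h of compound exposure at 37 °C.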
# PI4K2A block – inhibitors of human PI4K2A. 420,000 compounds, 0.13% hits. AID 1346378. Q9BTU6. activity change, negative = inhibition, % at 76.9 µM. purified PI4K2A, ADP-Glo luminescence, 1 h; stronger effect = lower value; in the data active = activity change below about -50%; inconclusive = mostly about -30% to -49%;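 also: -100% = wells without enzyme as full effect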
# Target sequence (Q9BTU6 whole entry, looked up): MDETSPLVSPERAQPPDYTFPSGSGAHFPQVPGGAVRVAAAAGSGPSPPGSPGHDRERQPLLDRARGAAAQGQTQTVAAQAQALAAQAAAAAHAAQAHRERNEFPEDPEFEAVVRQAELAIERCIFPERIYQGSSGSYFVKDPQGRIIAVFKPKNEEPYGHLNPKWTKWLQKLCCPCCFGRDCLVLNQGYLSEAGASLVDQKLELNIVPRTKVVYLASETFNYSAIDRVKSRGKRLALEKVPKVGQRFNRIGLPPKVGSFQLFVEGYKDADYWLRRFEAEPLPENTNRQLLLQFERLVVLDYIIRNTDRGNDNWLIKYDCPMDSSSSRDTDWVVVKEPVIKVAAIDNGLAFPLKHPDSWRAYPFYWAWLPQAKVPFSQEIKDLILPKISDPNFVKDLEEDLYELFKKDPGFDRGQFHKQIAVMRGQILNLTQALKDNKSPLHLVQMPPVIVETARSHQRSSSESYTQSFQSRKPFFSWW
#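 ADP-Glo luminescence measured ADP generated by PI4K2A enzyme (4 ug/mL before mixing) with 1.2 mM PI substrate (pre-mix) and 300 microM ATP (pre-mix). Tris pH7.5 buffer with MgCl2, Triton X-100; 1 h reaction at ambient temperature.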
# * marks the source's active call; other numbers are inactive results; i = inactive; ? = inconclusive; / = no result shown; ! = repeats disagree. Unless noted, calls follow the shape of the dose curve; as a rule, active = well fitted curve in the direction sought with a large enough effect; inconclusive = small, poorly fitted or top-dose-only effect, or another doubt; inactive = no such curve, though single readings can be large; an effect the other way counts as inactive or inconclusive. Unless noted, % is scaled to controls: 0 for no effect and ±100 for the full control effect.
SMILES,A549 viability,KB-3-1 cytotox,KB-V1 cytotox,Giardia kill,Nrf2 inh,PI4K2A block
Cc1cc(C)cc(NC(=O)C2CCN(S(=O)(=O)c3ccc4c(c3)NC(=O)C(C)S4)CC2)c1 (configuration not stated),-16%,i,i,10,-16%,-1
COc1ccc(C(Nc2ccccn2)c2c(NC(=O)c3ccco3)sc(C)c2C)cc1 (configuration not stated),0%,i,i,32,?,-1
COc1ccc(CN(C)c2ccc(-c3nc(C)no3)cc2[N+](=O)[O-])cc1,2%,?,?,/,2%,1
CC(=O)c1cccc(-c2ccnc3c2CC(C(=O)NCC2CC2)O3)c1 (configuration not stated),/,?,i,/,/,-2
Cc1cccc(-c2c3c(=O)n(C)c(=O)n(C)c3cn2-c2cc(N)c(Cl)cc2Cl)c1,-15%,/,/,/,?,-3
COc1cccc(CNC(=O)CCc2c(C)nn(-c3ccc(N4CCOCC4)nn3)c2C)c1,-4%,i,i,/,?,-5
COc1cccc(-c2cnc3c(NC=O)cc(-c4ccc(OC)cc4OC)cn23)c1,/,0.21µM*,?,/,/,-3
COC(=O)c1cccc(NC(=S)NCCC2=CCCCC2)c1,-8%,?,?,-8,23µM*,2
CN(Cc1ccccc1)S(=O)(=O)c1cccc2cccnc12,7%,i,21µM*,15,-3%,-2
COc1cc(/C=N\NC(=O)c2ccc(Cl)cc2)ccc1Oc1ccc([N+](=O)[O-])cn1,0%,i,i,-10,?,-4
COc1ccc2cc(C3CC(c4ccco4)=NN3S(=O)(=O)c3ccccc3)c(Cl)nc2c1 (configuration not stated),-1%,i,15µM*,-3,4%,2
CC(C)(C)c1cc(-c2ccccc2)no1,-2%,i,i,-3,5%,11
COc1ccc(CNC(=O)CN2C(=O)C3CCCN3c3ncc(Cl)cc32)cc1 (configuration not stated),0%,i,i,-3,8%,-2
Cc1c(C(=O)N/N=C/c2ccc(N(C)C)cc2)[nH]c2ccc(Cl)cc12,-12%,5.8µM*,5.8µM*,2,23%,-1
CC(C)NC(=S)N/N=C/c1c[nH]c2ccccc12,-3%,i,i,0,20%,-1
COc1cc(C2c3cc4c(cc3OC(N3CCCC3)C2C)OCO4)cc(OC)c1O (configuration not stated),-4%,?,?,-4,4%,8
CCSc1nnc(NC(=O)c2ccc(Br)s2)s1,1%,?,i,-12,2%,3
O=C(c1ccccc1)N1CC[C@H]2[C@H](CCCN2Cc2ccccc2)C1,/,/,/,/,/,3
c1coc(-c2nn3c(Cn4nnc5ccccc54)nnc3s2)c1,4%,i,13µM*,-9,18%,2
COc1ccc(Cc2nnc(NCCO)[nH]c2=O)cc1,-2%,i,?,-13,11%,2
CCOC(=O)N1CCN(c2ccc(S(=O)(=O)N3CCC(C)CC3)cc2[N+](=O)[O-])CC1,-2%,?,i,11,18µM*,0
CCCCNC(=O)O[C@@H]1C[C@@H]2CCN3C(=O)CCC[C@H]([C@H]1CC)[C@H]23,-8%,i,21µM*!,23,-11%,1
O=C1/C(=C/c2ccc(O)cc2)SC(=S)N1Cc1cccnc1,2%,i,i,-1,-6%,-2
CCC1=NN(C(=O)Cc2ccc(OC)c(OC)c2)C(O)(C(F)(F)F)C1 (configuration not stated),-3%,i,15µM*,1,6%,5
COC(=O)CCN(Cc1ccco1)S(=O)(=O)c1ccc(F)cc1Br,0%,/,/,10,22%,/
SMILES,A549 viability,KB-3-1 cytotox,KB-V1 cytotox,Giardia kill,Nrf2 inh,PI4K2A block
O=C(Nc1ccc(F)cc1)N1CCN(c2nc3ccccc3s2)CC1,-7%,i,i,5,21µM*,6
Cc1ccc(NC(=O)C2CSC3(C)CCC(=O)N23)cc1S(=O)(=O)N1CCCCCC1 (configuration not stated),2%,?,i,-22,16µM*,-2
CCOC(=O)C[C@H]1c2cc(C(F)(F)F)ccc2S(=O)(=O)N1Cc1ccccc1,-3%,i,10µM*!,-3,-3%,5
CCCCOc1ccc(C(=O)NC2CCCCN(Cc3cccc(C(F)(F)F)c3)C2=O)cc1 (configuration not stated),/,/,/,/,/,-2
c1ccc2c(c1)[nH]c1c(N3CCC4(CC3)OCCO4)ncnc12,-18%,i,?,-7,13µM*,-4
COc1ccc(C(=O)c2ccc(N(C)C)cc2)c2ccccc12,-12%,5.2µM*,2.1µM*,9,23%,-1
O=C(COc1cccnc1[N+](=O)[O-])Nc1ccc2c(c1)OC(F)(F)O2,11%,i,i,-84*,-8%,-4
CCCC1CCC2(CC1)CCC2OC(=O)Nc1ccc2c(c1)OCO2 (configuration not stated),/,/,/,/,/,0
CCN(CC)CCCN1C(=O)C2=C(C1=O)C1N(C)c3ccccc3[C@@]13C[C@@H](CO)N(C(=O)CCC(=O)OC)C3=N2 (some centres not stated),/,/,/,/,/,-2
O=C1C2C3C=CC(CC3)C2C(=O)N1c1ccccc1 (configuration not stated),4%,i,i,3,-5%,1
CCc1ccc(C(=O)Nc2ccc(OC)c(S(=O)(=O)N3CCOCC3)c2)cc1,-12%,i,9.2µM*,-17,?,-1
Cc1sc2ncnc(N3CCN(Cc4ccccc4)CC3)c2c1-c1ccccc1,-19%,?,10µM*,13,-16%,0
C=c1[nH]cc(C(C)c2c(C)n(C)c3ccccc23)/c1=C/C (configuration not stated),/,/,/,/,/,-6
COc1ccc(OC)c(/C=C/c2ccnc3ccccc23)c1,-15%,?,5.2µM*,-2,-14%,14
O=C(O)c1ccc(-c2noc(-c3ccccc3F)n2)cc1,-9%,?,i,0,?,-68*
Cn1nc(C(=O)N2CCN(S(=O)(=O)c3ccc(Cl)cc3)CC2)c2ccccc2c1=O,-8%,i,i,-3,23µM*,-1
Cc1cccc(-n2ncc(C(=O)NCc3ccc4c(c3)OCO4)c2C2CCN(C(=O)OC(C)(C)C)CC2)c1,-16%,i,i,/,16µM*,0
C=C1C=C(C(F)F)n2ncc(C(=O)NC(C)CC)c2N1 (configuration not stated),/,i,i,/,/,/
COc1ccc(OCC(=O)N(C)CC2COc3ccccc3O2)cc1 (configuration not stated),11%,?,i,0,-4%,-3
